# Shown are actives, neighbours in structure and some others; about 13% of the full set was active somewhere.
# Pf growth 48h: Primary qHTS for delayed death inhibitors of the malarial parasite plastid, 48 hour incubation | P. falciparum luciferase growth in erythrocytes, 48 h | Potency, µM (highest dose often 28.7 µM), without a hit: at the top dose activity change, negative = inhibition, hits mostly inhibitors | 310,000 tested, 5.9% active | AID 504832, 2011; note: potency is the fitted concentration of half-maximal effect
#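 Luciferase-expressing P. falciparum in infected erythrocytes (2% hematocrit, 0.1% parasitemia final) in RPMI 1640/0.5% Albumax were exposed to compound for 48 hours at 37 C, 5% CO2; growth read as luminescence.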
# HCMV antiviral: qHTS Assay for inhibitors of the human cytomegalovirus (HCMV). HFF cells, HCMV-luciferase reporter, 72 h; stronger effect = lower value. AID 1259415, 2018. activity change, negative = inhibition, % at 57.5 µM. 410,000 tested, 4.5% active; in the data active = activity change below about -60%; inconclusive = no clear call, values can overlap the other calls; inactive = above about -39%
#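 Two compound doses tested in HFFs infected with HCMV-luciferase, MOI 1 PFU/cell, 72 h at 37C. Lysate luminescence read with OneGlo; data normalized against buffer-only and 10uM Salinomycin inhibitor controls.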
# Pf growth 96h: Primary qHTS for delayed death inhibitors of the malarial parasite plastid, 96 hour incubation. P. falciparum luciferase reporter growth, 96 h. Potency, µM (series often up to 28.7 µM), for the others: top-dose activity change, negative = inhibition, usual class: inhibitors. 320,000 tested, 6.9% active; note: potency is the fitted concentration of half-maximal effect
#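 P. falciparum expressing integrated firefly luciferase, in erythrocytes at 2% hematocrit, 0.05% parasitemia, incubated with compounds 96 h at 37 C, 5% CO2. Growth inhibition read as loss of luminescence; two-generation exposure targets delayed-death apicoplast inhibitors.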
# HCV inhibitor: qHTS Assay for Inhibitors of Hepatitis C Virus (HCV); AID 651820, 2012; Huh7.5.1 HCVcc-Cre infection, luciferase reporter, 44 h; 340,000 tested, 3.4% active; Potency, µM (top dose mostly 41.8 µM), without a hit: at the highest dose activity change, negative = inhibition, hits mostly inhibitors; note: potency is the fitted concentration of half-maximal effect
#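 After 44 h co-culture of compound, cells and HCVcc-Cre (~0.5 moi), substrate is added for 15 min at room temperature and luciferase measured over 15 sec. Cells were seeded at 1,000/well and pre-cultured 4 h.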
# * hit, by the source's call; u = inconclusive; x = not tested or not shown. Unless noted, calls come from the whole dose curve; as a rule, active = well fitted inhibition curve with a large enough effect; inconclusive = small, poorly fitted or top-dose-only effect, or another doubt; inactive = no such curve, though single readings can be large or run the other way. % is set by controls: 0 for no effect and ±100 for the full control effect.
SMILES,Pf growth 48h,HCMV antiviral,Pf growth 96h,HCV inhibitor
Cc1ccnc(Nc2nc(-c3sc(C)nc3C)cs2)c1,x,-107*,x,8.9µM*
O=C(NCCc1c[nH]c2ccccc12)OCCSS(=O)(=O)O,7%,-35,12µM*,2%
CCc1ccc(-n2nc(C)c3c(C(=O)Nc4ccc(Cl)cc4)cc(C)nc32)cc1,x,12,x,x
COc1ccccc1OCC(=O)Nc1nc(-c2ccc(Br)cc2)ns1,x,-11,x,x
O=C(Nc1ccccc1-c1ccccc1)NC1CC2CCCC(C1)N2Cc1ccc(F)cc1 (stereo unspecified),12µM*,-40,34%,u
N#CCC(=O)N/N=C/c1ccc(Sc2nc3ccccc3s2)o1,3%,-99*,78%,10%
Cc1ccccc1SCC(=O)Nc1cc(C(F)(F)F)ccc1N1CCOCC1,2.1µM*,x,4.7µM*,u
Oc1ccc(Cl)cc1CNc1nccs1,u,u,u,11%
Cc1onc(C(=O)NCc2cccs2)c1[N+](=O)[O-],-23%,7,-11%,5%
Cc1ccc(C)c(NC(=O)Cn2c(=O)n(Cc3ccco3)c(=O)c3oc4ccccc4c32)c1,x,-6,x,x
CC1CCCN(S(=O)(=O)c2cc(C(=O)NCc3ccccc3Cl)n(C)c2)C1 (stereo unspecified),x,15,x,x
O=c1c2cccnc2n(Cc2ccccc2F)c(=O)n1Cc1ccc(F)cc1,x,0,x,x
CCN(CC)S(=O)(=O)c1ccc2c(c1)c(=O)c(C(=O)NCCc1ccc(OC)c(OC)c1)cn2C,u,-22,u,-19%
COc1ccc(-c2[nH]c(-c3ccc(Cl)cc3)nc2SCC(=O)NCC2CCCO2)cc1 (stereo unspecified),x,-10,x,x
CCOc1ccccc1NC(=O)c1cc(C(=O)c2cc(OC)ccc2O)coc1=N,4.7µM*,-23,2.3µM*,-22%
Cc1ccc(C(=O)C2CCN(CC(=O)Nc3ccccc3C)CC2)cc1,13%,-63*,39%,u
O=C(Nc1ccc(C(=O)OCc2cc(=O)n3nc(C4CC4)sc3n2)cc1)c1ccccc1,x,6,x,x
CN1C(=O)/C(=C2\SC(N3CCCCCC3)=NC2=O)c2ccccc21,x,61,4.1µM*,u
Cc1ccc(S(=O)(=O)N(CC(O)Cn2c3ccccc3c3ccccc32)c2cccc(C(=O)NCCO)c2)cc1 (stereo unspecified),x,-33,x,x
COCCNc1nc(-c2cc(C)n(CCc3ccc(OC)cc3)c2C)cs1,2.6µM*,10,u,-19%
CN1CCN(C2CCN(Cc3ccc(O)c4ncccc34)CC2)CC1,u,-16,u,x
COc1ccccc1-c1nc(C#N)c(N2CCN(Cc3ccccc3)CC2)o1,u,-33,x,11µM*
CCOC(=O)C1CCCN(C(=O)c2ccc(CNS(=O)(=O)c3ccc(C)cc3)cc2)C1 (stereo unspecified),u,-38,-8%,u
O=C(Nc1ccc(N2CCN(c3ccc(F)cc3)CC2)c(C(=O)O)c1)c1cccs1,x,13,x,x
CCOc1ccc(OCC)c(NS(=O)(=O)c2ccc3c(c2)CCCN3C(C)=O)c1,x,0,x,x
SMILES,Pf growth 48h,HCMV antiviral,Pf growth 96h,HCV inhibitor
NCCc1nc2cccnc2n1-c1ccccc1,x,12,x,x
CN(C)S(=O)(=O)c1cccc(C(=O)Nc2ccccc2Cl)c1,32%,24,x,u
COc1ccccc1CNC(=O)C1CCN(S(=O)(=O)c2ccc(N3CCCC3=O)cc2)CC1,12µM*,0,15µM*,17%
CCC(=O)N1CCc2cc(Br)cc(S(=O)(=O)N3CCCC(C(=O)NCc4cccc(OC)c4)C3)c21 (stereo unspecified),x,-35,x,x
CCOC(=O)C1=C(CNCc2ccc(C)cc2)NC(=O)NC1c1cc(C)ccc1C (stereo unspecified),x,-7,3.3µM*,3%
N#Cc1nc(-c2cccs2)oc1N1CCN(c2ccccc2)CC1,0%,1,5%,2.8µM*
CC1CCN(S(=O)(=O)c2ccc3c(c2)c(=O)c(C(=O)NC(C)c2ccccc2)cn3C)CC1 (stereo unspecified),x,-10,x,x
CCN(Cc1nc2ccccc2c(=O)[nH]1)Cc1nc2ccsc2c(=O)[nH]1,u,21,1.5µM*,19%
COc1ccccc1S(=O)(=O)Cc1ccc(C(=O)NCc2cccs2)o1,0.83µM*,1,x,16%
COc1ccc(-c2csc(NC(=O)CN3C(=O)C4CC=CCC4C3=O)n2)cc1OC (stereo unspecified),x,-111*,x,u
COCC(=O)Nc1sc2c(c1C(=O)OC)CCC(C)C2 (stereo unspecified),3%,-8,x,7.1µM*
Cc1ccc(NC(=O)c2ccc(OCc3c(C)noc3C)cc2)nc1,-24%,u,u,11µM*
Oc1ccc2oc3c(c2c1C=NCc1ccncc1)CCCC3,u,-14,u,-10%
COc1ccc(/C=C2\SC(=S)N(CCCC(=O)N3CCCCC3CCO)C2=O)cc1 (stereo unspecified),u,-100*,8.3µM*,-15%
Cc1cc(C(=O)Nc2cccc(C)c2C)n(-c2ccccc2)n1,30%,-88*,21%,5%
CCOc1ccccc1NC(=O)COc1cccc2c(=O)n(CCOC)ccc12,x,0,x,x
COc1cccc(CNCCSc2nnnn2-c2ccccc2)c1OC,x,4,x,x
COc1ccccc1-c1ccc(=O)n(CC(=O)NC(C)(C)C)n1,46%,16,7.4µM*,-1%
CCCNC(=O)C(Cc1ccccc1)NC(=O)c1cccc([N+](=O)[O-])c1 (stereo unspecified),8.3µM*,1,u,u
COc1ccc2[nH]cc(C(=O)CNc3nc(C)cs3)c2c1,1.7µM*,72,36%,-16%
Cc1cccc(OCC(=O)Nc2cccc(C(=O)OCc3cc(=O)n4c(C)csc4n3)c2)c1,x,-61*,x,x
CCOc1ccc(C(=O)c2cn(CC(=O)Nc3ccc(C)c(C)c3)c3ccc(OCC)cc3c2=O)cc1,x,4,x,x
CCN(Cc1ccc(NC(C)=O)cc1)CC1CCCN(CCc2cccc(OC)c2)C1 (stereo unspecified),12µM*,-26,12µM*,u
Cc1cc(C=C2C(=O)c3ccccc3C2=O)c(C)n1C,-18%,-17,4.7µM*,3%
COc1ccc(C2SCC(=O)N2c2nnc(C34CC5CC(CC(C5)C3)C4)s2)cc1 (stereo unspecified),0%,-4,0%,-21%
O=C(Nc1ccc(S(=O)(=O)N2CCCC2)cc1)C1COc2ccccc2O1 (stereo unspecified),-10%,-16,26%,u
COc1ccc2[nH]c3c(c2c1)CC(C)NC3=O (stereo unspecified),31%,-75*,u,-27%

# From PubChem BioAssay
